From PubChem BioAssay (NCATS)
Unmarked numbers belong to inactive results. Records with an inconclusive call do not appear. Calls of active or inactive are those of the source. Unless noted, calls come from the whole dose curve; as a rule, active = well fitted curve in either direction with a large enough effect (not every such curve was filed as active); inconclusive = small, poorly fitted or top-dose-only effect, or another doubt; inactive = flat fitted curve, though single readings scatter.

Columns and labels:
[1] = Confirmation and Secondary Assay for Modulators of Hemoglobin Beta Chain Splicing at IVS2 654 locus (AID 910; active = well fitted curve in the direction sought with a large enough effect; an effect the other way counts as inactive or inconclusive;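 note: HeLa cells stably carrying EGFP split by mutant beta-globin IVS2-654 intron; per-well total GFP intensity by laser scanning cytometry after 2-day treatment; % of control where 0% means no effect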)
Summary of the method: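 Readout: per-well total peak green fluorescence (488 nm ex, 500–520 nm em) from objects 5–250 µm, reflecting correct splicing of an EGFP-654 reporter. Compounds were applied for 2 days at 37 °C to overnight-plated HeLa EGFP-654 cells; controls were DMSO and 500 nM IVS2-654 PNA.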

[2] = qHTS Assay for Identification of Small Molecule Agonists for Hypoxia Response Element Signaling Pathway (AID 914; active = well fitted activation curve with a large enough effect in the signal ratio, with a control signal flat, not every such curve was filed as active; the % refers to the signal ratio; note: potency is the fitted concentration of half-maximal effect; for activation: % of control where 0% means no effect); details: ME-180 HRE-bla reporter, beta-lactamase ratio, CoCl2, 17 h; activation: hits give high values
Summary of the method: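 HRE-bla ME-180 assay for agonist-like enhancement of an EC50 CoCl2 stimulus: 17 h at 37 degrees Celsius, CCF4 for 2.5 h, ratiometric 460/530 nm signal converted to %Activity and fitted to AC50.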

[3] = biological target: Lysosomal acid glucosylceramidase (Homo sapiens) (UniProt P04062); experiment: Glucocerebrosidase-p2 (AID 348; in the data active = potency below about 10 µM; note: potency is the fitted concentration of half-maximal effect); details: purified GBA, blue fluorogenic substrate, 40 min
Sequence of Lysosomal acid glucosylceramidase (Homo sapiens) (P04062 whole entry, looked up): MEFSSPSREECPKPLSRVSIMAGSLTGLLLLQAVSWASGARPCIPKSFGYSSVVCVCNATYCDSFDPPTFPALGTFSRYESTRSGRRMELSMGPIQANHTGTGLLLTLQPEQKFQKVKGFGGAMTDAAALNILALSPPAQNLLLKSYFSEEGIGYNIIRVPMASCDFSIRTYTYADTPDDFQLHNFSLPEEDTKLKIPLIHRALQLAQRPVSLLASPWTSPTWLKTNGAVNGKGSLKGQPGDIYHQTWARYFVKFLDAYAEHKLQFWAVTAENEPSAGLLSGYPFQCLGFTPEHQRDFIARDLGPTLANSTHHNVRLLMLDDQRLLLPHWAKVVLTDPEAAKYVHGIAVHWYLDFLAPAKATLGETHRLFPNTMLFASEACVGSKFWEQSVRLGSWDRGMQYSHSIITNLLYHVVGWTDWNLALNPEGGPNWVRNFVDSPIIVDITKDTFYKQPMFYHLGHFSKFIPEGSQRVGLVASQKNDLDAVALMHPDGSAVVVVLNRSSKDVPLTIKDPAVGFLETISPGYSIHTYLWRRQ
Summary of the method: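 Normal human glucocerebrosidase (0.2 nM) with blue fluorogenic substrate (80 uM final) in citrate/phosphate pH 5.9 with 10mM sodium taurocholate, 0.01% tween-20; 40 min RT, NaOH/glycine stop; fluorescence Ex 365/Em 440; AC50 from a titration from 0.6 nM upwards.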

[4] = NFAT Signaling Pathway (AID 444); details: Jurkat NFAT-bla M1, carbachol, beta-lactamase ratio, 5 h; at 7.69 µM (top of the series) unless noted;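 note: carbachol stimulus at about its EC50 of 1 µM final; % is set by controls: 0 for no effect and ±100 for the full control effect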
Summary of the method: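 Read-out: CCF4 FRET ratio (460 nm/530 nm) after 1 h RT dye loading, used for %activity and AC50 from titration series. Cells: Jurkat NFAT-β-lactamase/M1 line, treated with compound plus 1 uM carbachol for 5 h, 37 °C.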

[5] = Stat Signaling Pathway (AID 446); details: ME-180 (cervical carcinoma) SIE beta-lactamase reporter, IL-6 stimulated, 5 h; at 7.69 µM (top of the series) unless noted;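 note: ME-180 cervical cancer cells given 40 pM IL-6 alongside compound; SIE-controlled beta-lactamase reporter measured as 460/530 nm FRET emission ratio; % is set by controls: 0 for no effect and ±100 for the full control effect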
Summary of the method: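 Normalization used AC90 stimulation (300 pM IL-6) and AC90 inhibition (125 nM pan-JAK inhibitor at 40 pM IL-6). The underlying signal is SIE-driven beta-lactamase in ME-180 cells after 5 h IL-6 exposure with compound.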

[6] = biological target: Glucocorticoid receptor (Homo sapiens) (UniProt P04150); experiment: GR-EFC Redistribution (AID 451; calls by dose curve; note: potency is the fitted concentration of half-maximal effect); details: CHO-K1 GR-EFC translocation, beta-gal luminescence, 2 h
Sequence of Glucocorticoid receptor (Homo sapiens) (P04150 whole entry, looked up, the tested form may be a part): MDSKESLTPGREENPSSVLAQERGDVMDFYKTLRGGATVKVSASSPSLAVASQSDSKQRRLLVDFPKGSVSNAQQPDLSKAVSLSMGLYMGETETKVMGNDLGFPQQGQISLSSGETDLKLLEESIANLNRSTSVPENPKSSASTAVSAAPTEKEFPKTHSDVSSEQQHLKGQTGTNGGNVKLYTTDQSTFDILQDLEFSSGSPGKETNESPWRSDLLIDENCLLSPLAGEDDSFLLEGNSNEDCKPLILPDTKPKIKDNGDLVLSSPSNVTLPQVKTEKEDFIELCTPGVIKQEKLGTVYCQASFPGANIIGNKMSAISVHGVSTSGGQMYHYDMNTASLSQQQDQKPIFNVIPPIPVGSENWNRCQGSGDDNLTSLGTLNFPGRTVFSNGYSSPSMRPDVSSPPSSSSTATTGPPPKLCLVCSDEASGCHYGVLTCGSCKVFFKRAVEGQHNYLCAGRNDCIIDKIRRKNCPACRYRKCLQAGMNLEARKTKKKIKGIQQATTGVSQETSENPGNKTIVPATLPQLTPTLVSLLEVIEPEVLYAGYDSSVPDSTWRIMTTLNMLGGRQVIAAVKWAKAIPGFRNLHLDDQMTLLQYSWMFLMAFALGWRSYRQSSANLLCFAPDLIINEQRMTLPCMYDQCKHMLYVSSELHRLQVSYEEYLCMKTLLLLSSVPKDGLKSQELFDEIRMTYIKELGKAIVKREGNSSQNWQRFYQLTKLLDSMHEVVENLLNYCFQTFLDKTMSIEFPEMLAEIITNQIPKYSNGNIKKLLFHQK
Summary of the method: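 Translocation of GR-ED fusion to nuclear EA restores b-gal, read by luminescence after 1 h room-temperature detection. Engineered CHO-K1 biosensor cells, 1,000/well, exposed 2 h at 37 C to titrations up to 46 uM final.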

[7] = biological target: Mitogen-activated protein kinase 10 (Mus musculus) (UniProt Q61831); experiment: JNK3 AlphaScreen Assay (AID 530);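 note: kinase came from lysate of stimulated human HepG2 cells; signal reports phosphorylation of biotinylated GST-cJun 1-79 at Ser73 with 10 µM ATP; % is set by controls: 0 for no effect and ±100 for the full control effect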
Summary of the method: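 qHTS titrations with 15 min compound pre-incubation before adding ATP (10 uM final). Read-out: AlphaScreen of Ser73-phosphorylated biotin-GST-cJun using HepG2 lysate JNK3 activated by IL-1β and TNFα.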

[8] = biological target: 3',5'-cyclic-AMP phosphodiesterase 4B (Homo sapiens) (UniProt Q07343); experiment: qHTS Assay for Inhibitors of PDE-IV (AID 607; active = well fitted activation curve with a large enough effect in the main read-out, with a control signal flat, not every such curve was filed as active; note: % of control where 0% means no effect)
Sequence of 3',5'-cyclic-AMP phosphodiesterase 4B (Homo sapiens) (Q07343 whole entry, looked up): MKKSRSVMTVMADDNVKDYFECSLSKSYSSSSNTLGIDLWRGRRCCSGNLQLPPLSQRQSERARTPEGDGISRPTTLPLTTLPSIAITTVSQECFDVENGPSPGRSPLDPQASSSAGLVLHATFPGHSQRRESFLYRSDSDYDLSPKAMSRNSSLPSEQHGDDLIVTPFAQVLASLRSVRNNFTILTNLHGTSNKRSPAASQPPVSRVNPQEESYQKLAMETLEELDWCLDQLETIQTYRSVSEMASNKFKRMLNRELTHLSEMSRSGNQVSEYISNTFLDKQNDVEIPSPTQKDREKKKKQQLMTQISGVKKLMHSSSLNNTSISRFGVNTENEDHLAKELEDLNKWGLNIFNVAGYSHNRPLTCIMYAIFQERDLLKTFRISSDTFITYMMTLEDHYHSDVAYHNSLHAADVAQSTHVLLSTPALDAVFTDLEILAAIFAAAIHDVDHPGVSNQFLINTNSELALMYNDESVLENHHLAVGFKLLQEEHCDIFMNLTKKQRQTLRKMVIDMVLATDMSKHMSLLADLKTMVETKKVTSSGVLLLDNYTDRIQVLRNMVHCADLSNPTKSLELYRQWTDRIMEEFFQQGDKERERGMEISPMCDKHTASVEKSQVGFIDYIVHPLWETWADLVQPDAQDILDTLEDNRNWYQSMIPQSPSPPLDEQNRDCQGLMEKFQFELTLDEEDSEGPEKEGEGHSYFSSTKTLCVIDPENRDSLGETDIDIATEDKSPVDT
Summary of the method: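 HEK293 ACTOne cells with CNG channel (1000/well), endogenous PDE4; membrane potential dye, compounds up to 22.9 uM final. Fluorescence Ex 535/Em 590; RO 20-1724 (100 uM final) as reference.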

[9] = biological target: Cytochrome P450 1A2 (Homo sapiens) (UniProt P05177); experiment: p450-cyp1a2 (AID 410; calls by dose curve; note: potency is the fitted concentration of half-maximal effect)
Sequence of Cytochrome P450 1A2 (Homo sapiens) (P05177 whole entry, looked up): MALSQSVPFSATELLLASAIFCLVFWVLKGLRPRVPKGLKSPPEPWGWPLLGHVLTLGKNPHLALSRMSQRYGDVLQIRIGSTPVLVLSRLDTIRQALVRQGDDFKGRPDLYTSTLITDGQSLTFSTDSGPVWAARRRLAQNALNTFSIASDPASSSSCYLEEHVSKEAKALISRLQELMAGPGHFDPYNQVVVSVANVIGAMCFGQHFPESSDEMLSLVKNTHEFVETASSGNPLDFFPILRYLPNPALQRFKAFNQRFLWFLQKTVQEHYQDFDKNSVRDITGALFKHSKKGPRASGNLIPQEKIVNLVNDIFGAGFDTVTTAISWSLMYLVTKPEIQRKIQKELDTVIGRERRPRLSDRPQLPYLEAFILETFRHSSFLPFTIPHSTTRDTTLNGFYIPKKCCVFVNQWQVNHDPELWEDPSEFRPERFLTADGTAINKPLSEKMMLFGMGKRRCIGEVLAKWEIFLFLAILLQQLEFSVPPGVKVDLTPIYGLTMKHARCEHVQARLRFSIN
Summary of the method: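 O-Demethylation of luciferin 6' methyl ether by human CYP1A2 is monitored as luciferase luminescence. Substrate sits at Km (100uM); enzyme is 20nM. Values are scaled to 57 uM furafylline as maximal inhibition.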

[10] = biological target: Glucocorticoid receptor (Homo sapiens) (UniProt P04150); experiment: GR-GFP Redistribution (AID 450;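 active = compounds whose dose series gives a full or clear partial fitted curve of increased nuclear translocation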; note: potency is the fitted concentration of half-maximal effect); details: U2OS GR-GFP nuclear translocation, laser cytometry, 2 h
[11] = biological target: Cytochrome P450 3A4 (Homo sapiens) (UniProt P08684); experiment: qHTS Assay for Activators of Cytochrome P450 3A4 (AID 885; active = well fitted curve in the direction sought with a large enough effect; an effect the other way counts as inactive or inconclusive; note: nearly all actives have a fitted effect of over 65% in size)
Sequence of Cytochrome P450 3A4 (Homo sapiens) (P08684 whole entry, looked up): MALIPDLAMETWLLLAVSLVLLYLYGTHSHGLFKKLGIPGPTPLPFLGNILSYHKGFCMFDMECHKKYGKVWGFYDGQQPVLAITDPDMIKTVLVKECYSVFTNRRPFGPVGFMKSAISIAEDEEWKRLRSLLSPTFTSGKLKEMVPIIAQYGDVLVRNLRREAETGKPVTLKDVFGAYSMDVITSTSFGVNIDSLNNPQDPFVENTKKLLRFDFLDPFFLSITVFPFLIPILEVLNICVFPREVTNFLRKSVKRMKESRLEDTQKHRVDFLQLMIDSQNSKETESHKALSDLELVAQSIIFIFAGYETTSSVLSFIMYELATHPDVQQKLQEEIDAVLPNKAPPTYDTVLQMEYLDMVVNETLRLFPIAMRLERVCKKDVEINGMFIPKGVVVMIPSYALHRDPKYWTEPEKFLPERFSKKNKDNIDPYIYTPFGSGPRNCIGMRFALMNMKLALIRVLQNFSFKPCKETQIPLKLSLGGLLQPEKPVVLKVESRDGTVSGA
Summary of the method: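 Human CYP3A4 dealkylates Luciferin-PPXE to luciferin, which luciferase detection converts to light. Substrate was at its KM (25uM), buffer 200mM KPO4, reaction 60 min at RT.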

## Cc1cccc(CNc2ncnc3ccc(-c4ccc(C(=O)N(C)C)cc4)cc23)c1
[1]
  outcome: inactive

## COc1ccc2nc3cc(Cl)ccc3c(Nc3ccc(O)c(CN4CCN(C)CC4)c3)c2c1
[2]
  activation: 26.1%

## Cc1c(S(=O)(=O)O)ccc(N=Nc2c(O)c(C(=O)O)cc3ccccc23)c1Cl
[2]
  activation: -17.8%

## Cc1noc(C)c1C(=O)N1CCC[C@@]2(CCN(c3cccc(-c4ccccc4)c3)C2)C1
[3]
  Potency: > 11.4 µM
[4]
  activity change, negative = inhibition: -20.7%
[5]
  activity, negative = inhibition: -22.2%
[6]
  Potency: > 46 µM
[7]
  Potency: inactive
[8]
  Potency: inactive

## O=c1c(-c2ccccc2)nc2cnc(N3CCOCC3)nc2n1-c1ccccc1
[3]
  Potency: > 11.4 µM
[9]
  Potency: 12.6 µM (active)
[10]
  Potency: > 9.22 µM
[6]
  Potency: > 46 µM
[8]
  Potency: inactive
[11]
  Potency: inactive
[2]
  Potency: 3.16 µM (active)

## O=[N+]([O-])c1ccc(S(=O)(=O)Cc2ccccc2)c([N+](=O)[O-])c1
[3]
  Potency: > 11.4 µM
[4]
  activity change, negative = inhibition: -88.3% (active)
[6]
  Potency: > 9.22 µM
[7]
  Potency: inactive
